# Rows were chosen to be rich in hits. Some 2.7% of all compounds tested hit in one or more screens of this group.
# PAFAH2 inh – inhibitors of human PAFAH2 | Q99487 | recombinant PAFAH2, FP-rhodamine activity probe, fluorescence polarization | inhibition, % at 3.39 µM | 340,000 compounds, 0.99% hits;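 active means inhibition above the mean over all tested compounds plus 3 SD, cut at about 30% in these data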;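 further: inhibitors block probe labeling of enzyme so polarization drops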
# PAFAH1B3 inh – PAFAH1B3 (human) inhibition. Q15102. recombinant PAFAH1B3, FP-rhodamine probe, fluorescence polarization. inhibition, % at 3.39 µM. 340,000 compounds, 0.28% hits. AID 492972;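 active means inhibition above the screen-wide average of all tested compounds plus 3 SD, cut at about 25% in these data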
# Target sequence (Q15102 whole entry, looked up): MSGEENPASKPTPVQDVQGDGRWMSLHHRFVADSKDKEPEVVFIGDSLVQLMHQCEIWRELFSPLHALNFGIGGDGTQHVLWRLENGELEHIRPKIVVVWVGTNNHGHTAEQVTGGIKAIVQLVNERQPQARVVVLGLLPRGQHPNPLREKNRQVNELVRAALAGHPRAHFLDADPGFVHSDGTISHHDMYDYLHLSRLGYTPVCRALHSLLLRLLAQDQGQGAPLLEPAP
# TCR CD3 inh – human TCR-CD3 binding inhibition; inhibition, % at 9.4 µM; 360,000 compounds, 0.37% hits; TAMRA-labeled TCR probe fluorescence, biochemical; AID 651800; in the data active means inhibition above about 19%;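 further: recombinant mutant TCR 2C K166C tagged with TAMRA read by polarization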
# PAFAH1B2 FP inh – inhibitors of human PAFAH1B2. AID 492953. P68402. inhibition, % at 3.39 µM. 340,000 compounds, 1.2% hits. recombinant PAFAH1B2, FP-rhodamine activity probe, fluorescence polarization;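 active means inhibition above the mean of all tested compounds plus 3 SD, cut at about 24% in these data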
# pPAFAH inh – inhibitors of human plasma PAF acetylhydrolase (pPAFAH); 330,000 compounds, 1.5% hits; inhibition, % at 3.39 µM; recombinant pPAFAH, FP-rhodamine probe fluorescence polarization; Q13093;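 active means inhibition above the mean inhibition across the screen plus 3 SD, cut at about 25% in these data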;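 further: inhibitors block binding of the rhodamine activity-based probe so polarization drops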
# Target sequence (Q13093 whole entry, looked up): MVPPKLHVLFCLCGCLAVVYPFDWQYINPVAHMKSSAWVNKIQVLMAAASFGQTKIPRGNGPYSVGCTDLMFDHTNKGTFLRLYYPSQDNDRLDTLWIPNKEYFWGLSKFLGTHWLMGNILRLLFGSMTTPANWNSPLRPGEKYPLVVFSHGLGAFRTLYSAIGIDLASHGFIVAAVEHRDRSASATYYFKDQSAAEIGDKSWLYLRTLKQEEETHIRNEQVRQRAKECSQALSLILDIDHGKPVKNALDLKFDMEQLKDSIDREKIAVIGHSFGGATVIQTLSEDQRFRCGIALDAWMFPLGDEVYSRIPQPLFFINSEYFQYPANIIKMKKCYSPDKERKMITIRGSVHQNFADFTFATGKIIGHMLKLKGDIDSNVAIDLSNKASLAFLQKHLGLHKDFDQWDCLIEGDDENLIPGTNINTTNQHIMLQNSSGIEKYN
# PAFAH2 confirm – confirmation of human PAFAH2 inhibitors; shares compounds with PAFAH2 inh; recombinant PAFAH2, FP-rhodamine activity probe, fluorescence polarization; 2,300 compounds, 65% hits; AID 493030; inhibition, % at 3.39 µM;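 active means mean inhibition over three repeats above a set limit taken from the earlier primary screen, cut at about 30% in these data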;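 further: inhibitor blocks binding of rhodamine activity probe so polarization falls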
# Hits are given with their value; - = inactive; . = no result given.
SMILES,PAFAH2 inh,PAFAH1B3 inh,TCR CD3 inh,PAFAH1B2 FP inh,pPAFAH inh,PAFAH2 confirm
COCCCNC(=O)Cc1c(C)c2c(cc(C)c3c(C(C)(C)C)coc32)oc1=O,33,-,-,-,-,-
COc1ccc2nc3oc(C(=O)N4CCCCC4)cc3cc2c1,-,-,-,-,-,.
O=C(COC(=O)c1ccc(F)cc1)NCC1CCCCC1,77,-,-,-,-,60
NC(=O)Nc1ccc(C(=O)OCC(=O)c2c[nH]c3ccccc23)cc1,36,-,-,-,-,-
O=C(COC(=O)c1cccc(S(=O)(=O)N2CCc3ccccc32)c1)Nc1ncc(Cl)cc1Cl,-,-,-,-,-,.
O=C(COC(=O)c1c(F)cccc1F)NCc1cccs1,-,-,-,-,-,.
Cc1ccc(S(=O)(=O)Cc2ccc(C(=O)N3CCCC3)o2)cc1,-,-,-,-,-,.
N#Cc1ccc(Cl)cc1NC(=O)COC(=O)c1cccc(S(=O)(=O)N2CCOCC2)c1,45.8,-,-,-,-,37.9
Cc1nn(-c2ccc(F)cc2)c(Cl)c1C(=O)OC(C)C(=O)N(C)C1CCCCC1 (stereo unspecified),-,-,-,-,-,.
CC1(C)CC(=O)C/C(=N/NC(=O)COc2ccc(Cl)cc2Cl)C1,39.8,-,-,-,-,-
Cc1ccccc1C(=O)Nc1ccc(C(=O)NNC(=O)CCCOc2ccc(Cl)cc2Cl)cc1,-,-,-,-,-,.
NC(=O)COc1c(-c2ccc(Br)o2)oc2ccccc2c1=O,31,-,.,-,-,-
CC(C)(C)S(=O)N1Cc2cc(C(=O)NCc3ccc4c(c3)OCO4)nc(-c3cccc(-c4ccccc4)c3)c2[C@@H]1CCO (stereo partly specified),.,.,-,.,.,.
COc1ccc(OCC(=O)OCC(=O)NCC2CCCCC2)cc1,-,-,-,-,-,.
COc1ccccc1NS(=O)(=O)c1cccc(C(=O)N2CCN(C(=O)c3ccco3)CC2)c1,-,-,-,-,-,.
COc1ccccc1C(=O)N1CCN(C(=O)[C@@H](Cc2ccccc2)NC(=O)[C@H]2O[C@@H](n3cnc(C(N)=O)n3)[C@H](O)[C@@H]2O)CC1,.,.,-,.,.,.
O=S(=O)(Nc1ccc(-c2cn3ccccc3n2)cc1)c1ccccc1,-,-,-,-,-,.
CCC(C)NC(=O)C1CCC(CNS(=O)(=O)c2ccc3c(c2)N(C(C)=O)CCO3)CC1 (stereo unspecified),-,-,-,-,-,.
Cc1ccc(NC(=O)COC(=O)c2c[nH]c3ccccc23)cc1C,71,-,-,-,-,71
O=C(CS(=O)(=O)Cc1ccccc1)Nc1ccccn1,35.5,-,-,-,-,-
CCOc1ccc(OCCC(=O)OCC(=O)NC2CC2)cc1,-,-,-,-,-,.
CSC[C@H]1CN(c2ccccc2)C(=O)[C@@H]1CC(=O)Nc1ccc(Br)cc1,.,.,-,.,.,.
Cc1cccc(C(=O)OCC(=O)NCc2cccs2)c1,41.1,-,-,-,-,-
CC1(C)CC(=O)C/C(=N/NC(=O)COc2ccc3ccccc3c2Br)C1,30.3,-,-,-,-,-
O=C(CSc1ccccc1C(=O)O)c1ccc([N+](=O)[O-])cc1,46,-,-,-,-,56
SMILES,PAFAH2 inh,PAFAH1B3 inh,TCR CD3 inh,PAFAH1B2 FP inh,pPAFAH inh,PAFAH2 confirm
CC(=O)c1ccc(NC(=O)COC(=O)c2c[nH]c3ccccc23)cc1,45,-,-,-,-,-
O=S(=O)(/N=C(/Nc1cccnc1Cl)c1ccccc1)c1ccccc1,-,-,-,-,-,.
CCC(=O)N1CCCC(C(=O)NS(=O)(=O)c2cc(C)c(Cl)cc2C)CC1 (stereo unspecified),.,.,-,.,.,.
CCC(=O)Nc1ccc(S(=O)(=O)Nc2c(C)nc3nc[nH]n3c2=O)cc1,-,-,-,-,-,.
COc1ccc(N2C(=O)CC(C)(C)CC2=O)cc1OC,-,-,-,-,-,.
N=C1/C(=C/c2ccc(Br)o2)C(=O)N=C2SC(CC(=O)N3CCCC3)=NN12,31,-,-,-,-,-
N/C(CC(=O)Nc1ccc(F)c(Cl)c1)=N\OC(=O)c1cccs1,47.5,-,-,-,-,36.1
O=C(N/N=C1/C(=O)c2cccc3cccc1c23)c1ccc(Cl)cc1,56.4,-,-,-,-,34.7
Nc1[nH]c(C(=O)c2ccccc2)c(-c2cc(F)ccc2Br)c1C(=O)NCCc1c[nH]c2ccccc12,.,.,-,.,.,.
COc1cccc(NC(=O)NCCc2ccc(Cl)cc2)c1,-,-,-,-,-,.
COc1ccccc1CNC(=O)COC(=O)/C=C/c1ccc2c(c1)OCO2,39,-,-,-,-,43
CCN(CC)c1ccc(S(=O)(=O)N2CCOCC2)cc1NC(=O)COC(=O)/C=C/c1ccc(C)o1,38.1,-,-,-,-,40.1
CCOC(=O)c1c(NC(=O)C2CC(Cl)=CCC2C(=O)O)sc2c1CCCCC2 (stereo unspecified),38.4,-,.,-,-,-
COc1ccc(S(=O)(=O)N2CCOCC2)cc1NC(=O)CN1CCCCCC1,-,-,-,-,-,.
CN(C)c1cccc2c(S(=O)(=O)NC(=O)[C@H]3O[C@@H](n4ccc(=O)[nH]c4=O)[C@H](O)[C@@H]3O)cccc12,.,.,-,.,.,.
COc1ccc(C(=O)CSc2nc(C)cc(C)n2)cc1C,42,-,-,-,-,-
Cc1ccc(S(=O)(=O)Nc2ccc(C(=O)N3CCN(c4ccccc4O)CC3)cc2)cc1[N+](=O)[O-],-,-,-,-,-,.
COc1cc(/C=C/C(=O)OCC(=O)NCCC2=CCCCC2)cc(OC)c1OC,33,-,-,-,-,-
COCCCN(Cc1cc(OC)c(OC)c(OC)c1)C(=S)Nc1cccc(SC)c1,.,.,-,.,.,.
COCc1cc(CN(C)C(=O)c2oc3c(F)cccc3c2C)[nH]n1,-,-,-,-,-,.
O=C(NCc1ccccc1)c1cc[n+]([O-])cc1,-,-,-,-,-,.
Nc1cc2sc(-c3ccc(C(=O)O)cc3)nc2cc1Cl,-,-,-,-,-,.
CCCN1CCC(=NNc2ccc(C(=O)O)cc2)CC1,35,-,-,-,-,-
CCN(CC)c1ccc(S(=O)(=O)N2CCOCC2)cc1NC(=O)COC(=O)/C=C/c1ccccc1,57.3,-,-,-,.,42.3
COc1ccc(S(=O)(=O)N2CCOCC2)cc1NC(=O)Cc1c(Cl)cccc1Cl,49,-,-,-,-,45
SMILES,PAFAH2 inh,PAFAH1B3 inh,TCR CD3 inh,PAFAH1B2 FP inh,pPAFAH inh,PAFAH2 confirm
CN(C)CCOc1ccc(C(C)(C)c2ccccc2)cc1,-,-,-,-,-,.
O=C(CNc1ccc(Cl)c(C(F)(F)F)c1)N1CCN(S(=O)(=O)c2ccccc2)CC1,45,-,-,-,.,-
COC(=O)[C@]12C[C@H](CC(=O)N3CCN(C(=O)C4CC4)CC3)C(=O)N(CCC3=CCCCC3)C1=C[C@H](C(C)(C)C)O[C@@H]2C,.,.,-,.,.,.
O=C(COC(=O)c1c[nH]c2ccccc12)NC1CCCC1,72,-,-,-,-,68
CCN(CC)c1ccc(S(=O)(=O)N2CCOCC2)cc1NC(=O)COC(=O)/C=C/c1ccc(O)c(OC)c1,65.0,-,-,-,.,66.3
O=C(COC(=O)c1ccc2ncsc2c1)NCc1ccc(F)cc1,51.3,-,-,-,-,34.0
CCOC(=O)C1=C(CSc2nc3c(cc2C#N)CN(C)CC3)OC(N)=C(C#N)C1c1ccccc1 (stereo unspecified),-,-,-,-,-,.
